Compound activity (PubChem BioAssay)
Mtb bLac sens = beta-lactam sensitization of Mtb H37Rv | M. tuberculosis H37Rv growth with meropenem, percent inhibition | inhibition, % at 25 µM | 0.27% of 330,000 active | AID 434955;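 note: growth measured after seven days incubation then overnight dye step; 0% = bacteria only wells and 100% = bacteria with antibiotic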
Rv3671c inh = inhibitors of M. tuberculosis serine protease Rv3671c; P9WHR9; inhibition, % at 5.96 µM; 0.048% of 320,000 active; AID 2606; in the data active = inhibition above about 38%;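 note: extracellular domain of Rv3671c used as enzyme; 0% = enzyme with DMSO and 100% = no enzyme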
Target sequence (P9WHR9 whole entry, looked up, the tested form may be a part): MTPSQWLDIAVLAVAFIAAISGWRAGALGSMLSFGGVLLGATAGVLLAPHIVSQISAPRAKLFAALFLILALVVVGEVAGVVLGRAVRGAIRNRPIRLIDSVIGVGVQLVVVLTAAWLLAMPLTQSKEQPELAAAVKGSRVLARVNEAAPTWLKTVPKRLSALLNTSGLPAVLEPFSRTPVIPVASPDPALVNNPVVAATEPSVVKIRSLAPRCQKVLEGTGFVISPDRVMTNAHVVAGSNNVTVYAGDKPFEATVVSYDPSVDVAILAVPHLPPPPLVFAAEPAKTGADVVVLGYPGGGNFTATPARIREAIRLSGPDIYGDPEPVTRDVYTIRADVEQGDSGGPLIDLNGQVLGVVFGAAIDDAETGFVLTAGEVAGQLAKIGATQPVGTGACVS
RecA intein inh = Mtb RecA intein splicing inhibition; inhibition, % (concentration not given with the values); 0.75% of 290,000 active; cell-free RecA intein splicing, fluorescence; in the data active = inhibition above about 30%; inconclusive = no clear call, values can overlap the other calls;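 note: 0% = vehicle wells and 100% = reference inhibitor control wells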
FadD28 binding = M. tuberculosis FadD28 bisubstrate binding inhibition. FadD28 bisubstrate probe binding, fluorescence polarization. inhibition, % at 12.5 µM. 0.22% of 360,000 active; in the data active = inhibition above about 8.5%, passing the limit was not always enough; inconclusive = no clear call, values can overlap the other calls
UGM FP inh = inhibitors of M. tuberculosis UDP-galactopyranose mutase. P9WIQ1. purified UGM, fluorescence polarization probe displacement. inhibition, % at 10 µM. 0.06% of 320,000 active. AID 504406; in the data active = inhibition above about 10%, passing the limit was not always enough; inconclusive = no clear call, values can overlap the other calls
Mtb hypoxia rep = reduces hypoxia-regulated biosensor signal in M. tuberculosis; M. tuberculosis hypoxia-regulated fluorescent reporter, fluorescence; fluorescence inhibition, % (no concentration beside the values); 0.1% of 300,000 active; AID 1159583; in the data active = fluorescence inhibition mostly above about 23%, no sharp cut-off; inactive = mostly below about 17%
GFP chromophore = counter-screen: blocks GFP chromophore formation; shares compounds with RecA intein inh; AID 434968; 83% of 2,100 active; EC50, µM; cell-free GFP chromophore formation, fluorescence
* = called active by the depositor; ? = inconclusive; nt = no result shown. In the library only some 0.92% were active in any assay of this set; here they are far more common. Unless noted, the rule behind the calls is not given here.

SMILES	Mtb bLac sens	Rv3671c inh	RecA intein inh	FadD28 binding	UGM FP inh	Mtb hypoxia rep	GFP chromophore
Cn1ccnc1C(O)c1ccccc1 (stereo not drawn)	0	1	-4	-2	-1	0	nt
C=CCn1c(N)c(C(=O)Nc2cccc(C)c2)c2nc3ccccc3nc21	15	-4	34*	-6	-1	8	24*
Cc1cccc(NC2=Nc3ccccc3N3C2=Nc2c(c(C)nn2-c2ccccc2)C3c2ccc(O)c(O)c2)c1 (stereo not drawn)	100	-16	-9	-4	1	11	nt
COc1ccccc1NC(=O)c1nc(S(=O)(=O)Cc2ccccc2)ncc1Cl	56	-11	3	-3	-2	nt	nt
Cc1[nH]nc2c1C1(CCN(C(=O)OCc3ccccc3)CC1)C(C#N)=C(N)O2	1	-3	80*	-1	0	nt	30*
Cn1c(SCC(=O)c2c(N)n(C)c(=O)n(C)c2=O)nnc1-c1ccc(F)cc1	?	0	1	-3	-2	-12	nt
CC(C#Cc1c([C@@H](C)Oc2ccccc2)nnn1Cc1ccccc1)Oc1ccccc1 (stereo partly drawn)	-9	-4	11	-4	-2	nt	nt
C=C(C)CNC(=S)N=Nc1c(O)[nH]c2ccc([N+](=O)[O-])cc12	-5	14	33*	-1	1	6	nt
O=C(NCc1cccnc1)/C(=C\c1ccc(-c2cccc(Cl)c2)o1)S(=O)(=O)c1ccccc1	7	-18	54*	-5	2	2	35*
CC(=O)c1ccc(Sc2ccccc2N)c([N+](=O)[O-])c1	-4	4	2	-2	-1	3	nt
Nc1ccc(N)c(C(=O)O)c1	-3	-5	57*	?	1	nt	9.7*
CC(C)Cc1ccc(-c2cc(=O)[nH][nH]2)cc1	-2	4	92*	0	2	7	2.6*
O=[N+]([O-])c1cc(C=Nc2cccc3c(O)cccc23)ccc1Cl	27	-2	64*	nt	4	nt	33*
CCOc1ccccc1Nc1nnc(Cc2ccccc2Cl)c(=O)[nH]1	-1	-4	31*	-2	-1	0	nt
O=C(CCn1cnc2ccccc2c1=O)Nc1ccc(Cl)c(Cl)c1	-2	-3	-1	-3	-2	-9	nt
O=C(CSc1nc2ccccc2nc1N1CCCCC1)N1CCN(c2ccccc2)CC1	-1	2	9	1	0	-3	nt
O=C1N=C(N2CCOCC2)S/C1=C\c1cccs1	-4	2	1	-1	1	nt	nt
O=c1cc(-c2ccccc2Cl)oc2ccc([N+](=O)[O-])c(O)c12	95	0	2	-2	2	2	nt
Cc1cc(C)n(-c2ccc(NN=C(C#N)C#N)cc2)n1	-3	2	57*	-1	-1	20	19*
COc1cc(C(c2c(C)[nH][nH]c2=O)c2c(C)[nH][nH]c2=O)ccc1OC(C)C	-5	-6	97*	0	2	15	0.45*
O=S(=O)(Nc1cccnc1)c1cccc(C(F)(F)F)c1	0	-8	-2	-5	1	12	nt
CC(C)CNC(=O)C1Nc2ccccc2C2C=CCC12 (stereo not drawn)	12	8	11	1	0	0	nt
CC1=NNC(=O)C1Oc1ccccc1 (stereo not drawn)	7	-5	96*	-2	-1	9	1.1*
CCOC(=O)CCS(=O)(=O)c1nc(-c2ccccc2)cc(C(F)(F)F)n1	100	-5	78*	-4	0	nt	7.2*
Cc1ccc(S(=O)(=O)N2CCCCC2)cc1NC(=O)CNc1ccccc1N1CCCC1=O	-2	4	nt	nt	-1	11	nt
SMILES	Mtb bLac sens	Rv3671c inh	RecA intein inh	FadD28 binding	UGM FP inh	Mtb hypoxia rep	GFP chromophore
CCCc1ccc(/C=C2\C(=O)c3ccccc3C(O)=C2C(=O)OCC)cc1	nt	-28	36*	nt	-2	nt	10*
CCOC(=O)c1cnc2ccc(C)cc2c1Sc1ccccc1	60	-16	63*	-2	0	nt	38*
COc1ccc(O)c(C(c2c(C)[nH][nH]c2=O)c2c(C)[nH][nH]c2=O)c1	2	-27	92*	-2	0	nt	3.8*
O=C(CCl)c1cc2c3c(c1)CC(=O)N3CCC2	99	1	44*	-3	0	nt	39*
CCCc1[nH]nc2c1C(c1ccsc1)C(C#N)=C(N)O2 (stereo not drawn)	-2	4	66*	-3	0	3	29*
CC(C)(C)OC(=O)NN=Cc1ccc(OC(=O)c2cccs2)cc1	nt	nt	nt	nt	nt	0	nt
CCCCSc1nc2[nH]ncc2c(=O)[nH]1	3	10	-3	-1	0	-9	nt
Cc1ccc(C2C(C#N)=C(N)Oc3n[nH]c(-c4cccnc4)c32)o1 (stereo not drawn)	-6	8	53*	0	2	-1	38*
COCc1[nH]nc2c1C1(C(=O)Nc3ccc(F)cc31)C(C#N)=C(N)O2 (stereo not drawn)	-6	-4	3	-1	1	nt	nt
CC1(CC(=O)NN=Cc2ccc(OCc3ccc(Cl)cc3Cl)cc2)OCCCO1	nt	nt	nt	nt	nt	2	nt
COc1ccc(S(=O)(=O)N2CCCN(CC(=O)C(C)(C)C)CC2)cc1	-2	-6	-2	-1	4	nt	nt
COc1ccc(S(=O)(=O)N(C)C[C@H]2Oc3ccc(NC(=O)Nc4ccc(C(F)(F)F)cc4)cc3C(=O)N([C@H](C)CO)C[C@@H]2C)cc1	93	-231	nt	-2	2	nt	nt
COc1ccc(/C=C2\CCc3c2nc2ccccc2c3C(=O)O)cc1OC	23	-4	-496	2	3	nt	nt
O=C1/C(=N\S(=O)(=O)c2cccs2)C([n+]2ccccc2)=C([O-])c2ccccc21	1	-65	41*	?	9	-4	17*
CCCn1c(=O)c(C(=O)NCc2ccccc2)c(O)c2ccccc21	-11	9	nt	-2	-3	nt	nt
Cc1cc(=O)cc(C)n1-c1ccc(O)cc1	-6	7	0	-4	1	2	nt
COc1ccc(S(=O)(=O)Nc2c(O)ccc3ccccc23)cc1OC	-6	-14	96*	1	1	6	4.6*
COc1cccc(-n2c(C)nn(C)c2=O)c1	1	8	0	-3	-2	5	nt
N#CC1=C(N)Oc2n[nH]c(-c3ccc(F)cc3)c2C1c1cccnc1 (stereo not drawn)	nt	nt	75*	-4	nt	nt	16*
CC(=O)Nc1cccc(C(=O)N/N=C/c2cccnc2)c1	-1	8	-3	-1	2	nt	nt
COc1ccccc1N(C(=O)CCl)c1cn(C(C)=O)c2ccccc12	96	0	51*	-2	0	20	23*
COC(=O)c1ccc(-c2ccc(C(c3c(C)[nH][nH]c3=O)c3c(C)[nH][nH]c3=O)o2)cc1	5	-18	95*	0	-2	2	0.65*
CCCc1c(-c2ccc(O)cc2)nn(-c2ccc(O)cc2)c1-c1ccc(O)cc1	1	-4	51*	-32	0	nt	nt
Cc1ccccc1-c1ccc(/C=C2/SC(N3CCOCC3)=NC2=O)o1	56	-3	-15	-3	7	-5	nt
CCOC(=O)C1=C(O)c2ccccc2C(=O)/C1=C\c1ccc(CC)cc1	7	-76	49*	0	0	6	5.1*
COc1ccc(NC(=O)COc2ccc(/C=C/c3cc[n+](C)cc3)cc2OC)cc1	2	1	6	-1	-1	15	nt
